Assay outcomes as filed in PubChem.
POLI inh = inhibitors of human DNA polymerase iota; actives 1% (n = 390,000); Potency, µM (highest dose often 115 µM), without a hit: at the highest dose activity, negative = inhibition, usual class: inhibitors; AID 588590; Q9UNA4; Pol iota fluorescent replication assay, 10 min; note: potency is the fitted concentration of half-maximal effect
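Fluorescent replication assay read twice, at 0 min and 10 min after adding 50 nM (final) substrate. Enzyme (10 nM) and compounds were first incubated 15 min at room temperature; enzyme-free buffer wells were negative controls.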
Pol kappa inh = inhibitors of human DNA polymerase kappa | Q9UBT6 | purified Pol kappa, fluorescent DNA synthesis assay, 10 min | Potency, µM (doses to about 107 µM), for the others: top-dose activity, negative = inhibition, most hits filed as inhibitors | actives 0.53% (n = 400,000); note: potency is the fitted concentration of half-maximal effect; % is set by controls: 0 for no effect and ±100 for the full control effect
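Kinetic fluorescence readout at 0 and 10 min followed reaction start with substrate at 50 nM final. Beforehand, enzyme (10 nM Pol kappa) stood 15 min with compound at room temperature; buffer-only wells were negative controls.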
WRN inhibitor = blocks human WRN helicase; Potency, µM (doses to about 114 µM), for the others: at the highest dose activity change, negative = inhibition, actives largely listed as inhibitors; actives 0.46% (n = 360,000); AID 651768; WRN helicase unwinding, fluorescent forked duplex, kinetic; note: potency is the fitted concentration of half-maximal effect; % is set by controls: 0 for no effect and ±100 for the full control effect; nearly all actives have a fitted effect of over 55% in size
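Enzyme (20 nM final) and test compound sit together 15 min at room temperature before substrate addition. Substrate is a single-forked duplex oligonucleotide (100 nM) labelled with fluorophore and quencher, with 2 mM ATP; helicase unwinding raises red fluorescence, read kinetically.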
PI5P4K alpha inh = blocks human PI5P4K alpha kinase activity; P48426; PI5P4Kalpha enzyme, ADP-Glo luminescence, 60 min; stronger effect = lower value; max response, %; actives 1.2% (n = 330,000); AID 652105; active = max response of -50% or lower; inconclusive = between -30% and -50%; inactive = -30% or higher; note: value at the top dose of about 77 µM; % is set by controls: 0 for no effect and ±100 for the full control effect
Target sequence (P48426 whole entry, looked up): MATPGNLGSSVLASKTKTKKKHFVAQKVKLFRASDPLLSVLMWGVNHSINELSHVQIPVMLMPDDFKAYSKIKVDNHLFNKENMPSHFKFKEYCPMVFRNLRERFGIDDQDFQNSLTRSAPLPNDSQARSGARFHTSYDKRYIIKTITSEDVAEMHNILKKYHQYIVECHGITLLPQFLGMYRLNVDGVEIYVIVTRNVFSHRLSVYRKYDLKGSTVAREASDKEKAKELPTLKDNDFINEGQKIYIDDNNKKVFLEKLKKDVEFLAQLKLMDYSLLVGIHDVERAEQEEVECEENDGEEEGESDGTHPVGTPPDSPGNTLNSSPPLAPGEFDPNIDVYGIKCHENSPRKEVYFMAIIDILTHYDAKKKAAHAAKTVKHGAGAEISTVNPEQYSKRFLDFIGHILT
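ADP-Glo luminescence end-point after a 60 min room-temperature kinase reaction. PI5P4Kalpha and substrate in HEPES pH 7.4 buffer with EGTA, 0.1% CHAPS and 5% DMSO; ATP at 5 microM final.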
Pol beta inh = inhibitors of human DNA polymerase beta; P06746; actives 1.3% (n = 340,000); Potency, µM (titrated, usually from 114 µM), for the others: at the top dose activity change, negative = inhibition, actives largely listed as inhibitors; AID 485314; Pol beta primer extension/strand displacement, fluorescence kinetic; note: potency is the fitted concentration of half-maximal effect; % is set by controls: 0 for no effect and ±100 for the full control effect
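Homogeneous kinetic assay of primer extension and strand displacement by 10 nM Pol beta, preincubated 15 min at room temperature with compound before 50 nM substrate (final) was added. Read at 0 and 10 min; four-parameter Hill fit.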
Pol eta inh = DNA polymerase eta (human) inhibition. recombinant Pol eta, fluorescent DNA replication assay. Potency, µM (titrated, usually from 114 µM), for inactives: at the top dose activity change, negative = inhibition, usual class: inhibitors. Q9Y253. actives 1.2% (n = 390,000). AID 588591; note: potency is the fitted concentration of half-maximal effect; % is set by controls: 0 for no effect and ±100 for the full control effect
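Fluorescent replication assay: 50 nM final substrate added after a 15 min room-temperature compound preincubation with 10 nM enzyme. Signal taken at 0 min and again at 10 min.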
An asterisk follows results filed as active; ? = inconclusive; / = not tested or not shown; [ ] = dose if it differs, or a comment. Hits are enriched below; roughly 2.8% of the tested compounds scored in any of these assays. Unless noted, calls come from the whole dose curve; as a rule, active = well fitted curve in the direction sought with a large enough effect; inconclusive = small, poorly fitted or top-dose-only effect, or another doubt; inactive = no such curve, though single readings can be large; an effect the other way counts as inactive or inconclusive.

SMILES	POLI inh	Pol kappa inh	WRN inhibitor	PI5P4K alpha inh	Pol beta inh	Pol eta inh
Cn1c(=O)[nH]c(=O)c2c1[nH]c(=S)n2Cc1ccc(Cl)cc1	-15%	-7%	-6%	-92*	73%	2%
O=C(COc1ccc(Br)cc1)N/N=C1/SCC(=O)N1Cc1ccco1	94%	0%	?	-67*	-1%	-16%
CCOc1ccc(N=CC2=C(O)CC(c3ccco3)CC2=O)cc1 (centres undefined)	23%	-10%	-5%	7	-19%	-14%
COc1ccccc1C(=O)COC(=O)c1cc(=O)[nH]c2ccccc12	36%	-4%	3%	5	/	-4%
O=C(OCc1cc(=O)n2c(n1)sc1ccccc12)c1ccc(O)cc1	-5%	-10%	-5%	-6	10µM*	?
CCc1nn2c(=O)cc(COC(=O)c3cccc(NC(=O)c4cccs4)c3)nc2s1	89µM*	-2%[60.1 µM]	/	/	1%	-12%
CCOc1ccccc1NC(=O)Cc1coc2c(C)c(C)ccc12	-12%	6%	/	/	-5%	?
CC(Oc1ccc(O)cc1)(P(=O)(O)O)P(=O)(O)O	/	13µM*	/	/	/	/
CCOC(=O)c1cc(C)n(CC2CCC(C(=O)Nc3cccc(C(C)=O)c3)CC2)c1C (centres undefined)	-2%	-5%	/	/	10%	-8%
CC1CN(C2=Nc3cccc4cccc2c34)CC(C)O1 (centres undefined)	25µM*	12%	-2%[11.6 µM]	15	19%	-7%
Cc1ccc(S(=O)(=O)Nc2cc(=O)[nH]c(SCC(=O)Nc3ccccc3Cl)n2)cc1	-14%	5%	-4%	-1	?	-21%
C/C=C/COC(=O)c1[nH]c2c(c1C)C(=O)CC(c1ccc(N(C)C)cc1)C2 (centres undefined)	67%	0%	3%	-4	-6%	-10%
O=C1CSC(=S)N1/N=C/c1ccc(O)c(O)c1O	-103%	0.71µM*	10µM*	-95*	0.32µM*	0.71µM*
CC1(C)CC(=O)C2=C(C1)c1c(ccc3ccccc13)NC2c1ccc(OCC(=O)O)cc1 (centres undefined)	-5%	?	-2%	-1	45µM*	-15%
O=C1c2c(O)cc(O)cc2O[C@H](c2ccc(O)c(O)c2)[C@H]1O	79µM*	?	-8%[11.6 µM]	-27	3.2µM*	4%
N#C/C(=C\c1ccc(O)c([N+](=O)[O-])c1)C(=O)NCc1ccccc1	?	-5%	-25%	-50*	3%	-6%
CCCCN(C)C(=O)CSc1nc2ccccc2nc1Cc1ccc(C)cc1	-9%	-3%[60.1 µM]	/	/	-22%	-22%
COc1ccc(/C=C2\SC(=S)N(CCC(=O)N3CCCCC3CCO)C2=O)cc1 (centres undefined)	28µM*	?	-30%	-6	?	?
Cc1oc2ccc(O)c(CN3CCN(C)CC3)c2c1C(=O)Nc1ccccc1	24%	19%	/	/	10%	-4%
Cc1ccc(CNC(=O)c2ccc(Cn3nc(C)c(Cl)c3C)o2)cc1	?	-17%	-34%	-1	50µM*	?
CCC(=O)c1ccc(OCC(=O)N2CCCC2)c(OC)c1	5%	5%	7%	-6	22µM*	-11%
CC(=O)Nc1ccc(S(=O)(=O)Nc2nc3ccccc3nc2Nc2ccc(O)c(C(=O)O)c2)cc1	20µM*	79µM*	-12%[11.6 µM]	-23	15%	-9%
COc1ccc(C2CC(=O)c3cnc4c(-c5ccc(F)cc5)c(C)nn4c3C2)cc1OC (centres undefined)	26%	12%	/	/	23%	-16%
CN(C)c1ccc(/C=C/c2ccc3cc(N)ccc3n2)cc1	?	-15%	/	/	/	/
CC(=O)N1CCOc2cc(S(=O)(=O)Nc3c(C)cccc3C(C)C)c(Cl)cc21	79µM*	-27%	/	/	-36%	-13%
SMILES	POLI inh	Pol kappa inh	WRN inhibitor	PI5P4K alpha inh	Pol beta inh	Pol eta inh
CCOC(=O)c1c(C)c(C(=O)NCc2ccco2)c(C)n1CC	16%	5%	-3%	-1	-1%	2%
CC(OC(=O)c1ccc(NC(=O)CC#N)cc1)C(=O)NC(c1ccccc1)c1ccccc1 (centres undefined)	?	-36%	-4%[11.6 µM]	?	/	50µM*
CC1CCN(c2nn3c(=O)c(C(=O)NCCc4ccc(Cl)cc4)cnc3s2)CC1	-8%	-6%	/	/	0%	-4%
COc1cc(OC)c2ccc(=O)oc2c1C(CC(=O)N1CCCCC1)c1ccc2c(c1)OCO2 (centres undefined)	89µM*	?	/	/	/	/
Cc1cc(=O)cc2oc3cc(N)c(-c4c(C)cc(O)cc4O)c(C)c3nc1-2	/	4.5µM*	/	/	/	/
CCCCCCCC/C=C\CCCCCCCCCCCC(=O)O	/	11µM*	/	/	/	/
COc1ccc(C)cc1S(=O)(=O)N1CCc2ccccc2C1	32%	-1%	-2%[57.1 µM]	3	16%	-13%
COc1ccc(NC(=O)CSC2=Nc3ccccc3C3=NC(Cc4ccccc4)C(=O)N23)cc1Cl (centres undefined)	-9%	3%[60.1 µM]	/	/	12%	0%
O=c1[nH]c(/C=C/c2ccccc2)c([N+](=O)[O-])c(=O)[nH]1	?	-6%	-26%	-76*	?	?
O=C(Nc1ccccc1)N(Cc1cccc(Cl)c1)c1ccccn1	14%	-11%	/	/	-15%	4%
Cc1cc(C(=O)O)ccc1-c1ccc(/C=C2\SC(=O)N(CC(=O)Nc3ccc4c(c3)OCO4)C2=O)o1	/	/	/	/	0%	/
Oc1ccccc1Nc1nc(NCC2CCCO2)c2ccccc2n1 (centres undefined)	-8%	-4%	-16%	/	-18%	-7%
N#Cc1ccc(C(=O)NCc2ccc3c(c2)CCN3C(=O)c2ccc(F)cc2)cc1	18%	-5%[60.1 µM]	/	/	-1%	-23%
COc1cc(NC(=S)NCCC(c2ccccc2)c2ccccc2)cc(OC)c1	89µM*	?	40µM*	12	30%	?
CC(=C\c1ccccc1)/C=C1/SC(=O)N(CCCC(=O)Nc2ccc(C(=O)O)cc2)C1=O	12%	-7%	-8%	-4	24%	-3%
Cc1ccc(OCC(=O)Nc2ccc3nc(SCCOc4ccccc4)sc3c2)cc1	6%	-7%	/	/	3%	-8%
Cc1cc(SCC(=O)c2cccc([N+](=O)[O-])c2)nc(=O)[nH]1	?	79µM*	-13%[11.6 µM]	-58*	-25%	20µM*
Cc1ccc(Cn2cnc3c(oc4ccccc43)c2=O)cc1	14%	-1%	/	/	0%	-16%
C[n+]1c2n(c3ccccc31)N=C(c1ccc(-c3ccccc3)cc1)CS2	3%	-3%	34%	1	-11%	-2%
Cc1cc(C)c2nc3nc(C)c(C)cc3c(N)c2c1	32µM*	?	8%[11.6 µM]	0	16µM*	-20%
Cc1ccc(NC(=O)CN2C(=O)COc3ccc(S(=O)(=O)NC4CCCC4)cc32)c(Cl)c1	-16%	0%	/	/	8%	-7%
Cc1c(N)cc(S(=O)(=O)O)cc1NC(=O)c1cccc([N+](=O)[O-])c1	?	-22%	-3%	0	/	28µM*
